# In PubChem BioAssay (NCI):
# About 83,000 compounds went through this panel and 20% of them were active in at least one assay; those are over-represented in the sample as a whole.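 The test compound was applied at a single concentration to cells in 96-well plates for 48 hours, and percent growth was recorded.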 Unmarked numbers belong to inactive results. Activity calls are given as the source filed them. The calls were made as follows: active = growth percent below 10; inactive = the rest.
# What was measured:
# Assay in all cases: NCI-60 one-dose screen, 48 h (100 = growth as untreated, 0 = no growth, -100 = all killed)
# Conditions in all cases: 10 µM unless noted
# [1] = system: NCI-H23 lung
# [2] = system: NCI-H226 lung
# [3] = system: NCI-H322M lung
# [4] = system: HOP-62 NSCLC
# [5] = system: NCI-H460 lung
# [6] = system: HOP-92 NSCLC
# [7] = system: NCI-H522 lung
# [8] = system: A549/ATCC NSCLC
# [9] = system: 786-0 renal
# [10] = system: COLO 205 colon
# [11] = system: DU-145 prostate
# [12] = system: K-562 leukemia
# [13] = system: MALME-3M melanoma
# [14] = system: MDA-MB-231 breast
# [15] = system: RXF 393 renal
# [16] = system: SF-268 CNS
# [17] = system: SF-295 CNS
# [18] = system: SF-539 CNS
# [19] = system: UACC-257 melanoma
# [20] = system: M14 melanoma
Compound,growth [1],growth [2],growth [3],growth [4],growth [5],growth [6],growth [7],growth [8],growth [9],growth [10],growth [11],growth [12],growth [13],growth [14],growth [15],growth [16],growth [17],growth [18],growth [19],growth [20]
Cc1nn(-c2cc(=O)[nH]c3ccc(Cl)cc23)c(N)c1C#N,93.8%,81.3%,98.2%,94.9%,101%,104%,93.3%,108%,106%,119%,114%,113%,105%,96.9%,113%,102%,100%,99.9%,107%,110%
COc1ccc(-c2nn(-c3ccc(Cl)cc3)cc2-c2nc3ccccc3[nH]2)cc1,89.1%,91.4%,102%,113%,88.1%,97%,67.7%,95.4%,103%,101%,120%,89%,98.5%,73%,94.7%,94.7%,98.1%,106%,101%,90%
O=C1/C(=C/N2N=C(c3ccc4ccccc4c3)CC2c2ccccc2O)SC(=S)N1c1cccnc1 (stereo unspecified),43.3%,31.7%,46%,25.2%,15.3%,77%,21.1%,18.8%,14%,27.3%,24.8%,10.9%,79.5%,53%,-8.6% (active),31.9%,10.5%,-26.2% (active),69.1%,7.17% (active)
O=c1cc(/C(=C2/C=CC=N2)c2ccc[nH]2)c2cc(Cl)ccc2o1,62.3%,35%,55.8%,50.4%,24.3%,66.5%,56.1%,55.2%,22.4%,87.2%,47%,24.8%,66.6%,71%,-29.1% (active),56.4%,13.9%,16.1%,38.3%,35.5%
Nc1ccc(-c2cc3c(NCc4ccccc4)ncnc3s2)cc1,66.6%,65.9%,60.7%,92.1%,90.7%,85.5%,72.5%,70.9%,79.2%,108%,55.8%,61.8%,91.3%,86%,74.2%,86.9%,83.5%,86%,85.8%,103%
O=c1c2c3c(sc2nc(N/N=C/c2cn(-c4ccccc4)nc2-c2ccc(Cl)cc2)n1Cc1ccccc1)CCCC3,106%,102%,111%,98.5%,97.7%,74.2%,84.7%,83.6%,95.2%,109%,116%,3.49% (active),115%,113%,118%,91.8%,62.2%,95.9%,92%,98.1%
C#CCOc1ccc2ncnc(N3CCN(C(=O)CCl)CC3)c2c1,93.3% [8.25 µM],-15.9% [8.25 µM] (active),99.3% [8.25 µM],85% [8.25 µM],101% [8.25 µM],88.7% [8.25 µM],-59.5% [8.25 µM] (active),100% [8.25 µM],94.5% [8.25 µM],96.1% [8.25 µM],102% [8.25 µM],18.9% [8.25 µM],92.4% [8.25 µM],95.7% [8.25 µM],87.2% [8.25 µM],68.7% [8.25 µM],109% [8.25 µM],91.4% [8.25 µM],90.8% [8.25 µM],61.7% [8.25 µM]
C=C(C)[C@@H]1CC[C@]2(C(=O)OC)CC[C@]3(C)[C@H](CC[C@@H]4[C@@]5(C)C/C(=C/c6cccc(I)c6)C(=O)C(C)(C)[C@@H]5CC[C@]43C)[C@@H]12,91.4%,94.2%,97.3%,88%,101%,100%,89%,101%,95.3%,125%,113%,96.9%,91.6%,98.4%,88.1%,95.1%,97.6%,91.7%,107%,103%
COc1ccc(/C=C2\Oc3cc(OCCCCN4CCCC4)ccc3C2=O)cc1,83.3%,94.5%,98.6%,91.7%,1.37% (active),73.7%,91.9%,79.3%,85.2%,86.4%,95%,-40.3% (active),110%,91.3%,74.5%,87.9%,83.5%,42.4%,96.9%,86.2%
COc1cc(-c2ccc3c(c2)NC(=O)/C3=C\c2ccc[nH]2)ccc1O,12.1%,39.6%,30.3%,27.8%,7.55% (active),57.8%,6.78% (active),20.7%,14.8%,25.2%,17.8%,5.55% (active),66.4%,66.4%,17.8%,31.1%,-19.6% (active),0.982% (active),39.3%,34.1%
COc1cc2nc(N3CCCC3)nc(NCc3ccccc3)c2cc1OC,82.3%,90%,79.7%,86.8%,79.2%,61.4%,73.1%,76%,78.6%,-20.7% (active),80.9%,1.41% (active),41.2%,68.9%,35.7%,87.6%,71.1%,52.4%,-46.6% (active),-71.2% (active)
Cc1ccc(NS(=O)(=O)c2ccc(-c3cnc(C4CC4)o3)cc2)cc1C,21.2%,47.6%,42.7%,33.7%,12.3%,29.6%,-7.94% (active),27.1%,43.4%,-10.1% (active),14.4%,9.36% (active),42.6%,40.1%,-3.66% (active),52%,10.3%,-13.6% (active),49.8%,25.6%
O=C1CC[C@H](c2ccc(O)c3c2C(=O)[C@@H]2O[C@@H]2C3=O)c2cccc(O)c21,94.4%,-14.6% (active),98%,79%,97.1%,38.4%,-29.4% (active),87.2%,44.8%,-34.6% (active),21.1%,0.986% (active),86.5%,43.5%,16.9%,84.4%,91.3%,75%,38%,69.6%
Nc1n[nH]c2ccc([C@@H]3Nc4ccc5cn[nH]c5c4[C@H]4C5CCC(C5)[C@@H]34)cc12 (stereo partly specified),43.5%,37.9%,47.2%,48.3%,1.13% (active),104%,27.1%,24.4%,38.4%,-9.43% (active),18.3%,10.8%,51.7%,50.8%,-1.15% (active),42%,13.2%,-19.6% (active),72.6%,10.7%
c1ccc(-c2cc3n4c(-c5ccccc5)nn(-c5ccccc5)c4cnc-3n2)cc1,58.1%,73.4%,23.6%,102%,54.9%,51.2%,9.2% (active),31.3%,75.5%,75.1%,38.6%,104%,60.1%,36.2%,-16.1% (active),46.1%,30.7%,48%,22.1%,71.4%
CC1=C/C(=C(\c2ccc(N(C)C)cc2)c2ccc([N+](C)(C)C)cc2)C=CC1=[N+](C)C,80.4%,88.4%,104%,37%,74.9%,56.5%,97.2%,29.2%,94.7%,66%,51.5%,37.5%,120%,93.9%,76.6%,92%,48.4%,78.6%,99.8%,77.5%
COc1cc(C(=O)Oc2ccccc2OC(=O)c2cc(OC)c(OC)c(OC)c2)cc(OC)c1OC,86.8%,107%,108%,88.1%,114%,83.4%,89.6%,85.3%,118%,103%,109%,100%,130%,85.5%,89.5%,84%,115%,88.5%,86.7%,116%
C(=C\c1nccc2c1[nH]c1ccccc12)/c1ccccc1,34.3%,51.6%,29.9%,40.7%,4.91% (active),45.4%,4.33% (active),21.4%,35.8%,3.43% (active),9.25% (active),69.2%,29.4%,30.7%,-44.6% (active),41.8%,-32% (active),7.92% (active),37.5%,19.8%
Cn1cc(-c2nonc2-c2cn(C)c3ccc(F)cc23)c2cc(F)ccc21,67.6%,51.3%,97.3%,45.6%,49.9%,66%,22%,47.9%,85.7%,62.4%,81.1%,12.6%,49.5%,82.3%,46.7%,71.3%,56.4%,66.1%,71.7%,31.4%
COc1ccc(-n2nc(C)c3c(Oc4ccc(NC(=O)Nc5c(Cl)cccc5Cl)cc4)ncnc32)cc1,98.3%,107%,96.8%,97.7%,101%,98%,93.6%,103%,110%,99%,105%,104%,99.4%,101%,107%,93.6%,100%,96.7%,102%,110%
Cn1c(NCCc2ccc(O)c(O)c2)nc2c1c(=O)n(Cc1ccc(Cl)c(Cl)c1)c(=O)n2C,91.5%,73.7%,82.1%,104%,88.2%,45.3%,-28.7% (active),80.3%,83%,57.4%,74.5%,79.6%,75.7%,69.5%,72%,64.8%,97.3%,75.6%,84.6%,85.6%
O=CNc1ccc2c(c1)Cc1cccc(NC=O)c1-2,95.6%,83.6%,106%,100%,95.8%,97.7%,82.2%,85.6%,104%,99.9%,106%,104%,106%,83.5%,103%,94.2%,111%,101%,93.4%,91.2%
O=C(COc1ccc(/C=C2\CSc3ccccc3C2=O)cc1)Nc1nccs1,61.1%,97.9%,87.9%,94.5%,107%,78.8%,7.48% (active),100%,95.7%,117%,130%,-14.2% (active),77.8%,95.6%,–,99.6%,118%,111%,97.3%,89.6%
CN1CCN(c2ccc(Nc3c4ccccc4nc4ccccc34)cc2)CC1,105%,107%,120%,110%,104%,178%,99.7%,98.2%,102%,114%,111%,105%,103%,105%,110%,107%,–,99.6%,103%,113%
COc1ccc(C2Nc3c(c(C(C)(C)C)nn3-c3ccccc3)C(=O)CS2)cc1 (stereo unspecified),99.6%,98.2%,104%,106%,106%,91.7%,84.5%,89.3%,113%,103%,101%,98.5%,98%,94.2%,103%,98%,–,109%,101%,112%
C#CCOc1ccc2ncnc(Nc3cccc(CNC(=O)C=C)c3)c2c1,104% [8.25 µM],77.3% [8.25 µM],105% [8.25 µM],108% [8.25 µM],101% [8.25 µM],93.3% [8.25 µM],91.9% [8.25 µM],102% [8.25 µM],93.1% [8.25 µM],111% [8.25 µM],108% [8.25 µM],104% [8.25 µM],109% [8.25 µM],101% [8.25 µM],79.4% [8.25 µM],86.2% [8.25 µM],102% [8.25 µM],99.9% [8.25 µM],106% [8.25 µM],103% [8.25 µM]
O=C1NC(=O)C(c2ccc(Cl)cc2Cl)N1 (stereo unspecified),100%,103%,100%,111%,95.2%,107%,93.8%,101%,110%,125%,112%,102%,106%,101%,117%,106%,110%,115%,112%,106%
O=C(N(c1ccccc1)c1ccccc1)n1ccc2nc(Cl)nc(Cl)c21,60.8%,53.9%,67.9%,45.5%,36.1%,52.3%,24.9%,56.2%,80.1%,77.7%,33.8%,42.8%,58.6%,71.4%,32.7%,66.3%,74.1%,68%,70.2%,69.9%
O=C1NC(=S)NC(=O)C1CC(=O)n1c(-c2ccccc2)nc2ccccc21,97.2%,86.1%,94%,79.9%,101%,108%,96.9%,97.7%,104%,111%,113%,98.6%,93%,88%,110%,93.8%,96.3%,94.1%,111%,99%
COc1ccc(Nc2cc(C)nc(N3CCN(c4ccnc5cc(Cl)ccc45)CC3)n2)cc1,41.2%,60.6%,26.9%,36.7%,18.5%,25.3%,38%,26.3%,29.1%,8.4% (active),58%,10.1%,–,17.7%,51.4%,52.6%,15.9%,54.7%,62.6%,27.3%
